Measured values reported in PubChem BioAssay (NCI).
This is part of a sample that, as a whole, favours compounds with a hit. Of some 83,000 tested, about 20% had one in any assay.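 Method: cells in 96-well plates; compound added at one concentration; 48 h incubation; percent growth measured; values under 10 scored active.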 Unmarked numbers belong to inactive results. Calls of active or inactive are those of the source.

What was measured:
Test in all cases: NCI-60 one-dose screen, 48 h (100 = growth as untreated, 0 = no growth, -100 = all killed)
Conditions in all cases: 10 µM unless noted
HCT-15 colon = tested on: HCT-15 colon
HT29 colon = tested on: HT29 colon
SNB-75 CNS = tested on: SNB-75 CNS
SNB-19 CNS = tested on: SNB-19 CNS
U251 CNS = tested on: U251 CNS
PC-3 prostate = tested on: PC-3 prostate
SK-MEL-5 melanoma = tested on: SK-MEL-5 melanoma
UACC-62 melanoma = tested on: UACC-62 melanoma
LOX IMVI melanoma = tested on: LOX IMVI melanoma
SK-MEL-28 melanoma = tested on: SK-MEL-28 melanoma
EKVX NSCLC = tested on: EKVX NSCLC
SN12C renal = tested on: SN12C renal
UO-31 renal = tested on: UO-31 renal
TK-10 renal = tested on: TK-10 renal
CAKI-1 renal = tested on: CAKI-1 renal
A498 renal = tested on: A498 renal
MOLT-4 leukemia = tested on: MOLT-4 leukemia
ACHN renal = tested on: ACHN renal
CCRF-CEM leukemia = tested on: CCRF-CEM leukemia

| SMILES | growth (HCT-15 colon) [%] | growth (HT29 colon) | growth (SNB-75 CNS) [%] | growth (SNB-19 CNS) [%] | growth (U251 CNS) | growth (PC-3 prostate) [%] | growth (SK-MEL-5 melanoma) | growth (UACC-62 melanoma) [%] | growth (LOX IMVI melanoma) | growth (SK-MEL-28 melanoma) [%] | growth (EKVX NSCLC) [%] | growth (SN12C renal) [%] | growth (UO-31 renal) | growth (TK-10 renal) [%] | growth (CAKI-1 renal) [%] | growth (A498 renal) | growth (MOLT-4 leukemia) | growth (ACHN renal) [%] | growth (CCRF-CEM leukemia) |
| --- | --- | --- | --- | --- | --- | --- | --- | --- | --- | --- | --- | --- | --- | --- | --- | --- | --- | --- | --- |
| CNC(=O)c1ccccc1Sc1ccc2c(/C=C/c3ccccn3)n[nH]c2c1 | 33.9 | 25.2% | 26.3 | 50.2 | 40.1% | 28.1 | 11.2% | 13 | 8.31% (active) | 40.7 | 53.8 | 27.6 | 17.3% | 54.8 | 30.7 | -23.3% (active) | 13.4% |  |  |
| O=C(/C=C/c1cn(-c2ccccc2)nc1-c1cccc(Nc2ccnc3cc(Cl)ccc23)c1)c1ccc2c(c1)OCO2 | 91.9 | 114% | 101 | 104 | 89.1% | 96.6 | 85.3% | 104 | 94.1% | 82.7 |  | 117 | 84.8% | 123 | 100 | 92.3% |  | 105 | 17.2% |
| Cn1c(=O)c2c3c(oc2c2ccccc21)C(=O)c1ccccc1C3=O | 85 | 73.7% | 64.4 | 93.3 | 90.2% | 64.4 | 76.9% | 77 | 76.6% | 112 | 70.7 | 81.8 | 54.8% | 94.5 |  | 93.3% | 2.39% (active) |  | 19.1% |
| O=[N+]([O-])c1cc(F)c2cccnc2c1O | 92.1 | 111% | 86 | 93 | 91.9% | 96.6 | 90.2% | 92.9 | 84.7% | 135 | 110 | 93.5 | 73.6% | 152 |  |  |  | 89.4 | 120% |
| Nc1c(C(=O)c2ccc(Br)cc2)sc2nc3c(cc12)CCCC3 | 80.9 | 96.6% | 101 | 97.3 | 89.6% | 85.4 | 92% | 93.9 | 112% | 89 |  | 90.7 | 89.7% | 108 | 105 | 70.9% | 96.4% | 96.3 | 89.9% |
| COc1ccc([C@@H]2[C@@H](Cl)C(=O)N2c2cc(OC)c(OC)c(OC)c2)cc1C | 15.8 | 11.1% | 75.6 | 33.6 | 12.9% | 28.9 | -13.8% (active) | 35.3 | 24.4% | 70.7 | 44.2 | 31.2 | 38.8% | 71.3 |  |  | 8.89% (active) | 31.6 | 9.56% (active) |
| CNC(=O)c1cc(Oc2ccc(NC(=O)c3nc(S(C)(=O)=O)sc3-c3ccc(F)cc3)cc2)ccn1 | 86.4 | 4.79% (active) | 113 | 84.4 | 86.6% | 71.1 | 90.3% | 93.3 | 45.7% | 57.9 | 77.8 | 97.5 | 87.5% | 77 |  |  | 83.1% | 90.8 | 85.9% |
| COc1ccc(-c2nc(-c3ccccc3OCc3ccccc3OC)nc(C)c2C(C)=O)cc1 | 78.9 | 56.9% | 83.8 | 93.7 | 90.2% | 56.8 | 91.3% | 54.7 | 98.7% | 101 |  | 85.1 | 64.3% | 103 | 73.3 | 79.1% | 62.4% | 87 | 73.1% |
| COc1ccc(/C=C2\Cc3c(Br)cccc3C2=O)c(OC)c1 | 51.1 | 64.4% | 70.7 | 53.3 | 55.6% | 81.1 | 47.9% | 38.9 | 59.9% | 64.3 | 59.8 |  | 78.3% | 90.6 | 79.4 | 83.1% | 94.1% | 59.8 | 97.8% |
| Nc1ncnc2c1N=C(c1ccc(F)cc1)CC(c1sc(Cl)nc1Cl)N2 (centres undefined) | 102 | 92.2% | 74 | 92.9 | 84.7% | 79.5 | 92% | 94.5 | 93% | 102 |  | 81.3 | 63.2% | 93.2 | 98 | 68.9% |  | 95.5 | 29.1% |
| COc1ccc(/C=C2\CCCC3=C2N=C2SC(C)=NN2C3c2ccc(OC)c(OC)c2)cc1OC (centres undefined) | 28.3 | 4.84% (active) | 27.7 | 45 | 15.5% | 40 | 24.2% | 34.6 | 1.41% (active) | 58.9 |  | 26.6 | 36.1% | 25.6 | 26.1 | 52.2% | 27.7% | 20.7 | 3.82% (active) |
| Cc1cc(C)c2c(n1)sc1c(Nc3ccc(O)cc3)ncnc12 | 51.7 | 40% | 50.4 | 31 | 26.6% | 47.2 | 25.6% | 16.1 | 13.1% | 77.7 |  | 21.5 | -10.3% (active) | 59.1 | 15.8 | 18.6% | 14.3% | 16 | 16.6% |
| CN(C)CCOc1nc2c3ccncc3cc(-c3cccc(Cl)c3)c2c2cnccc12 | 22.1 | 17% | 39.8 | 28.4 | 28% | 30.1 | 10.8% | 24.6 | 5.79% (active) | 13.3 | 37.4 |  | 14.9% | 30.7 | 29.6 | 35.5% | -14.7% (active) |  | 3.4% (active) |
| CCOC(=O)C1=C(C)NC(SCc2nnc(-c3ccc(Cl)cc3)o2)=NC1c1ccc(Br)cc1 (centres undefined) | 65.1 | 78.7% | 67.7 | 72 | 65.7% | 48.8 | 51.4% | 55.3 | 75% | 81.3 | 71.3 |  | 52.6% | 79.9 | 67.2 | 73.2% | 8.29% (active) | 69.7 | 43.4% |
| O=C1OCC2=C1C(c1cccc(Br)c1)c1cc3c(cc1N2CCO)OCCO3 (centres undefined) | 13.9 | 2.11% (active) | 28.5 | 31.6 | 6.01% (active) | 25.4 | 1.61% (active) | 27.3 | 23.5% | 51.7 | 44.1 | 26.7 |  | 62.7 | 15 | -11% (active) | 20.5% | 33.8 | 9.31% (active) |
| CC(C)(C)CC(C)(C)NCc1cc(C(C)(C)C)cc(CNC(C)(C)CC(C)(C)C)c1O | 56.8 | 11.1% | 60.8 | 77.2 | 49.7% | 47.9 | 36.8% | 82.9 | 45.6% | 80.5 | 37.2 | 69.3 | 27.4% |  | 55.3 | 64.9% | 30.3% | 37.4 | 49.3% |
| CC(C)(C)NC(=O)C(OC(=O)C1CCc2cc(F)ccc2O1)c1ccccc1Cl (centres undefined) | 98.7 | 103% | 83.3 | 97.1 | 102% | 92.4 | 94.5% | 87.6 | 102% | 108 | 96 | 101 | 72.4% | 99 |  |  | 94.6% | 99 | 92.5% |
| CC(C)CC(NC(=O)OCC1c2ccccc2-c2ccccc21)C(=O)O (centres undefined) | 105 | 112% | 90.3 | 99.1 | 97.6% | 104 | 101% | 104 | 103% | 105 |  | 104 | 94.2% | 109 | 86.6 | 95% | 96.2% | 112 | 98.7% |
